# Source: PubChem BioAssay (NCI)
# Compounds without any hit were thinned out: in the full panel of roughly 79,000, 15% have a hit. A number with no mark means an inactive call. Activity calls are given as the source filed them. Cut-off read from the data, not from the text of the source: active = growth inhibition above about 70%; inactive = the rest.
# Legend:
# [1] = NCI Yeast Anticancer Drug Screen. Data for the rad52 strain (AID 147);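 note: 0% = growth of vehicle-treated control cultures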; settings: S. cerevisiae rad52 mutant growth inhibition, stronger effect = higher value
# How it was run: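 Screen used a yeast mutant impaired in DNA repair. After compound exposure, growth was measured. Values reflect inhibition compared with vehicle-treated cells.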
# [2] = NCI Yeast Anticancer Drug Screen. Data for the wt1 strain (AID 149);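 note: 0% = growth of vehicle-treated wt1 cultures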; settings: S. cerevisiae wt1 strain (SPY 50644) growth inhibition, stronger effect = higher value
# How it was run: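 Growth inhibition read against vehicle controls after compound exposure of the wt1 yeast strain.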
# [3] = NCI Yeast Anticancer Drug Screen. Data for the rad50EPP+ strain (AID 151);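 note: 0% = growth of vehicle-treated control cultures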; settings: S. cerevisiae rad50 mutant strain, stronger effect = higher value
# How it was run: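 Exposing the rad50EPP+ strain to each compound, growth was compared with vehicle-only cultures to give inhibition.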
# [4] = NCI Yeast Anticancer Drug Screen. Data for the mgt1 strain (AID 153); settings: S. cerevisiae mgt1 mutant growth inhibition, stronger effect = higher value
# How it was run: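 Genetically defined yeast (mgt1) treated with compound; inhibition of growth expressed against vehicle-treated controls.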
# [5] = NCI Yeast Anticancer Drug Screen. Data for the rad50 strain (AID 155);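 note: 0% = growth of vehicle-only cultures of the same strain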; settings: S. cerevisiae rad50 strain growth inhibition, stronger effect = higher value
# How it was run: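 Readout: growth inhibition relative to vehicle-treated cultures. Compound exposure was carried out in a genetically defined yeast strain deficient in DNA damage repair.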
# [6] = NCI Yeast Anticancer Drug Screen. Data for the mec2-1 strain (AID 157); settings: S. cerevisiae mec2-1 strain, stronger effect = higher value
# How it was run: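 Readout is yeast growth inhibition, normalised to vehicle-treated controls, in the mec2-1 strain exposed to compound.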
# [7] = NCI Yeast Anticancer Drug Screen. Data for the rad14 strain (AID 159);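 note: 0% = growth of vehicle-treated control cultures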; settings: S. cerevisiae rad14 strain growth inhibition, stronger effect = higher value
# How it was run: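 Growth inhibition vs vehicle controls; genetically altered yeast strain (DNA damage repair defect) treated with test compounds.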
# [8] = NCI Yeast Anticancer Drug Screen. Data for the sgs1 mgt1 strain (AID 161);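 note: 0% = growth of cultures given vehicle only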; settings: S. cerevisiae sgs1 mgt1 strain, stronger effect = higher value
# How it was run: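 Percent growth inhibition was derived by comparing compound-exposed mutant yeast with vehicle-exposed cultures. The strain carries alterations in DNA damage repair.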
# [9] = NCI Yeast Anticancer Drug Screen. Data for the CLN2oe strain (AID 163);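 note: 0% = growth of vehicle-only control cultures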; settings: S. cerevisiae CLN2oe strain, stronger effect = higher value
# How it was run: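 Values reflect how much compound exposure reduced yeast growth, referenced to vehicle-exposed cells. Assay organism is a strain with a defined genetic change affecting cell-cycle control.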
# [10] = NCI Yeast Anticancer Drug Screen. Data for the cln2 rad14 strain (AID 165);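 note: 0% = growth equal to vehicle treated cultures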; settings: S. cerevisiae cln2 rad14 strain, stronger effect = higher value
# How it was run: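 Relative to vehicle controls, growth inhibition of compound-treated cln2 rad14 yeast was recorded.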
# [11] = NCI Yeast Anticancer Drug Screen. Data for the bub3 strain (AID 167); settings: S. cerevisiae bub3 mutant strain, stronger effect = higher value
# How it was run: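 Readout: yeast growth inhibition, expressed relative to vehicle-only wells. The test organism is a mutant strain from a panel with lesions in DNA repair or checkpoint genes.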
# [12] = NCI Yeast Anticancer Drug Screen. Data for the wt2 strain (AID 169);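 note: 0% = growth of vehicle-treated yeast cultures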; settings: S. cerevisiae wt2 strain growth inhibition, stronger effect = higher value
# How it was run: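 Values express reduction in yeast growth under compound treatment, referenced to vehicle-treated cells.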
# [13] = NCI Yeast Anticancer Drug Screen. Data for the mlh1 strain (AID 171);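 note: 0% = growth of vehicle-treated control cultures of the same strain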; settings: S. cerevisiae mlh1 strain growth inhibition, stronger effect = higher value
# How it was run: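 Steps: expose the defined-mutant yeast strain to compound; expose a parallel culture to vehicle; measure growth; express compound effect as inhibition relative to the vehicle culture.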
# [14] = NCI Yeast Anticancer Drug Screen. Data for the sgs1 strain (AID 173);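 note: 0% = growth of vehicle-only control cultures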; settings: S. cerevisiae sgs1 mutant, stronger effect = higher value
# How it was run: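 Treat defined-mutant yeast with compound; measure growth; calculate inhibition relative to vehicle-treated cells.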
# [15] = NCI Yeast Anticancer Drug Screen. Data for the mlh1 rad18 strain (AID 175); settings: S. cerevisiae mlh1 rad18 strain growth inhibition, stronger effect = higher value
# How it was run: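 Test agents were incubated with a yeast strain of defined genotype (DNA damage repair defect). Inhibition of growth was derived by comparison with vehicle-exposed cultures.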
# [16] = NCI Yeast Anticancer Drug Screen. Data for the rad18 strain (AID 177); settings: S. cerevisiae rad18 mutant growth inhibition, stronger effect = higher value
# How it was run: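 A genetically defined yeast mutant impaired in DNA damage repair was treated with test compounds, then its growth was measured against cultures receiving vehicle alone.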
# [17] = at 5.0 µM (retest, dose inferred, filed as 0.5)
# [18] = at 50.0 µM (retest, dose inferred, filed as 5.0)
compound,measurement,setting,value
S=C(N/N=C(/c1ccccc1)c1ccccn1)N1CCCCCC1,growth inhibition,[1]; at 1.2 µM,42%
same,growth inhibition,[1]; at 3.7 µM,52%
same,growth inhibition,[1]; at 11.0 µM,57%
same,growth inhibition,[1]; at 33.0 µM,57%
same,growth inhibition,[1]; at 100.0 µM,41%
same,growth inhibition,[2]; at 1.2 µM,-3%
same,growth inhibition,[2]; at 3.7 µM,3%
same,growth inhibition,[2]; at 11.0 µM,4%
same,growth inhibition,[2]; at 33.0 µM,2%
same,growth inhibition,[2]; at 100.0 µM,-2%
same,growth inhibition,[3]; at 1.2 µM,5%
same,growth inhibition,[3]; at 3.7 µM,7%
same,growth inhibition,[3]; at 11.0 µM,8%
same,growth inhibition,[3]; at 33.0 µM,3%
same,growth inhibition,[3]; at 100.0 µM,6%
same,growth inhibition,[4]; at 1.2 µM,-5%
same,growth inhibition,[4]; at 3.7 µM,-7%
same,growth inhibition,[4]; at 11.0 µM,16%
same,growth inhibition,[4]; at 33.0 µM,-18%
same,growth inhibition,[4]; at 100.0 µM,-6%
same,growth inhibition,[5]; at 1.2 µM,0%
same,growth inhibition,[5]; at 3.7 µM,6%
same,growth inhibition,[5]; [17],5%
same,growth inhibition,[5]; at 11.0 µM,-20%
same,growth inhibition,[5]; at 33.0 µM,4%
same,growth inhibition,[5]; [18],96% (active)
same,growth inhibition,[5]; at 50.0 µM,76.7% (active)
same,growth inhibition,[5]; at 100.0 µM,8%
same,growth inhibition,[6]; at 1.2 µM,1%
same,growth inhibition,[6]; at 3.7 µM,0%
same,growth inhibition,[6]; [17],24%
same,growth inhibition,[6]; at 11.0 µM,4%
same,growth inhibition,[6]; at 33.0 µM,1%
same,growth inhibition,[6]; [18],97% (active)
same,growth inhibition,[6]; at 50.0 µM,80.5% (active)
same,growth inhibition,[6]; at 100.0 µM,4%
same,growth inhibition,[7]; at 1.2 µM,-5%
same,growth inhibition,[7]; at 3.7 µM,-4%
same,growth inhibition,[7]; at 11.0 µM,-4%
same,growth inhibition,[7]; at 33.0 µM,-5%
same,growth inhibition,[7]; at 100.0 µM,-1%
same,growth inhibition,[8]; [17],75% (active)
same,growth inhibition,[8]; [18],96% (active)
same,growth inhibition,[8]; at 50.0 µM,85.4% (active)
same,growth inhibition,[9]; at 1.2 µM,5%
same,growth inhibition,[9]; at 3.7 µM,0%
same,growth inhibition,[9]; at 11.0 µM,4%
same,growth inhibition,[9]; at 33.0 µM,-4%
same,growth inhibition,[9]; at 100.0 µM,7%
same,growth inhibition,[10]; [17],18%
same,growth inhibition,[10]; [18],96% (active)
same,growth inhibition,[10]; at 50.0 µM,82.5% (active)
same,growth inhibition,[11]; at 1.2 µM,4%
same,growth inhibition,[11]; at 3.7 µM,16%
same,growth inhibition,[11]; [17],95% (active)
same,growth inhibition,[11]; at 11.0 µM,22%
same,growth inhibition,[11]; at 33.0 µM,13%
same,growth inhibition,[11]; [18],97% (active)
same,growth inhibition,[11]; at 50.0 µM,87.8% (active)
same,growth inhibition,[11]; at 100.0 µM,2%
same,growth inhibition,[12]; at 1.2 µM,5%
same,growth inhibition,[12]; at 3.7 µM,7%
same,growth inhibition,[12]; at 11.0 µM,12%
same,growth inhibition,[12]; at 33.0 µM,10%
same,growth inhibition,[12]; at 100.0 µM,5%
same,growth inhibition,[13]; at 1.2 µM,-3%
same,growth inhibition,[13]; at 3.7 µM,-2%
same,growth inhibition,[13]; at 11.0 µM,4%
same,growth inhibition,[13]; at 33.0 µM,1%
same,growth inhibition,[13]; at 100.0 µM,-1%
same,growth inhibition,[14]; at 1.2 µM,4%
same,growth inhibition,[14]; at 3.7 µM,10%
same,growth inhibition,[14]; at 11.0 µM,11%
same,growth inhibition,[14]; at 33.0 µM,10%
same,growth inhibition,[14]; at 100.0 µM,7%
same,growth inhibition,[15]; [17],93% (active)
same,growth inhibition,[15]; [18],97% (active)
same,growth inhibition,[15]; at 50.0 µM,86.2% (active)
same,growth inhibition,[16]; at 1.2 µM,8%
same,growth inhibition,[16]; at 3.7 µM,20%
same,growth inhibition,[16]; at 11.0 µM,20%
same,growth inhibition,[16]; at 33.0 µM,6%
same,growth inhibition,[16]; at 100.0 µM,19%
Cc1c(C(Cc2ccccc2N(C)C(=O)/C=C\C(=O)O)c2c[nH]c3ccccc23)c2ccccc2n1C (stereo unspecified),growth inhibition,[1]; at 1.2 µM,-5%
same,growth inhibition,[1]; at 3.7 µM,0%
same,growth inhibition,[1]; at 11.0 µM,0%
same,growth inhibition,[1]; at 33.0 µM,7%
same,growth inhibition,[1]; at 100.0 µM,36%
same,growth inhibition,[2]; at 1.2 µM,-3%
same,growth inhibition,[2]; at 3.7 µM,-6%
same,growth inhibition,[2]; at 11.0 µM,-7%
same,growth inhibition,[2]; at 33.0 µM,0%
same,growth inhibition,[2]; at 100.0 µM,40%
same,growth inhibition,[3]; at 1.2 µM,-6%
same,growth inhibition,[3]; at 3.7 µM,-4%
same,growth inhibition,[3]; at 11.0 µM,-6%
same,growth inhibition,[3]; at 33.0 µM,-6%
same,growth inhibition,[3]; at 100.0 µM,4%
same,growth inhibition,[4]; at 1.2 µM,-3%
same,growth inhibition,[4]; at 3.7 µM,-3%
same,growth inhibition,[4]; at 11.0 µM,-2%
same,growth inhibition,[4]; at 33.0 µM,5%
same,growth inhibition,[4]; at 100.0 µM,65%
same,growth inhibition,[5]; at 1.2 µM,1%
same,growth inhibition,[5]; at 3.7 µM,-2%
same,growth inhibition,[5]; [17],-12%
same,growth inhibition,[5]; at 11.0 µM,-9%
same,growth inhibition,[5]; at 33.0 µM,8%
same,growth inhibition,[5]; [18],-12%
same,growth inhibition,[5]; at 50.0 µM,87.8% (active)
same,growth inhibition,[5]; at 100.0 µM,37%
same,growth inhibition,[6]; at 1.2 µM,-2%
same,growth inhibition,[6]; at 3.7 µM,-4%
same,growth inhibition,[6]; [17],8%
same,growth inhibition,[6]; at 11.0 µM,-5%
same,growth inhibition,[6]; at 33.0 µM,2%
same,growth inhibition,[6]; [18],8%
same,growth inhibition,[6]; at 50.0 µM,86.8% (active)
same,growth inhibition,[6]; at 100.0 µM,51%
same,growth inhibition,[7]; at 1.2 µM,-3%
same,growth inhibition,[7]; at 3.7 µM,-11%
same,growth inhibition,[7]; at 11.0 µM,-14%
same,growth inhibition,[7]; at 33.0 µM,-13%
same,growth inhibition,[7]; at 100.0 µM,33%
same,growth inhibition,[8]; [17],-16%
same,growth inhibition,[8]; [18],-16%
same,growth inhibition,[8]; at 50.0 µM,86.9% (active)
same,growth inhibition,[9]; at 1.2 µM,-11%
same,growth inhibition,[9]; at 3.7 µM,-2%
same,growth inhibition,[9]; at 11.0 µM,-9%
same,growth inhibition,[9]; at 33.0 µM,-4%
same,growth inhibition,[9]; at 100.0 µM,42%
same,growth inhibition,[10]; [17],38%
same,growth inhibition,[10]; [18],38%
same,growth inhibition,[10]; at 50.0 µM,88.1% (active)
same,growth inhibition,[11]; at 1.2 µM,-9%
same,growth inhibition,[11]; at 3.7 µM,-6%
same,growth inhibition,[11]; [17],-6%
same,growth inhibition,[11]; at 11.0 µM,4%
same,growth inhibition,[11]; at 33.0 µM,6%
same,growth inhibition,[11]; [18],-6%
same,growth inhibition,[11]; at 50.0 µM,85.5% (active)
same,growth inhibition,[11]; at 100.0 µM,30%
same,growth inhibition,[12]; at 1.2 µM,-3%
same,growth inhibition,[12]; at 3.7 µM,-4%
same,growth inhibition,[12]; at 11.0 µM,-5%
same,growth inhibition,[12]; at 33.0 µM,3%
same,growth inhibition,[12]; at 100.0 µM,49%
same,growth inhibition,[13]; at 1.2 µM,-7%
same,growth inhibition,[13]; at 3.7 µM,-6%
same,growth inhibition,[13]; at 11.0 µM,-7%
same,growth inhibition,[13]; at 33.0 µM,4%
same,growth inhibition,[13]; at 100.0 µM,62%
same,growth inhibition,[14]; at 1.2 µM,-5%
same,growth inhibition,[14]; at 3.7 µM,-4%
same,growth inhibition,[14]; at 11.0 µM,-3%
same,growth inhibition,[14]; at 33.0 µM,7%
same,growth inhibition,[14]; at 100.0 µM,46%
same,growth inhibition,[15]; [17],-9%
same,growth inhibition,[15]; [18],-9%
same,growth inhibition,[15]; at 50.0 µM,78% (active)
